Paper PMC13083723 (Patterns, 2026)
In all, about 5,400 compounds went through this assay and about 190 (3.5%) showed an effect of 50% or more. The sample as a whole holds a higher share of strong results than the screen did. Positions of bridges follow the written chain, without caps; N, C: chain ends. Non-standard residues stand in square brackets, D forms with d. Residues, ends and D or L forms follow the SMILES beside them. *: point of attachment. X1 = CCC(C)C(N)C1=NC(C(=O)*)CS1; dOrn = NCCC[C@@H](N)C(=O)O

Each molecule was assayed on Vero-E6 (assay: primary screen, phospholipidosis by LipidTOX staining; higher = more effect of the substance). Conditions: 10 µM.
Summary of the method: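 Single-concentration screen at 10 μM, with DMSO 0.1 v/v % and amiodarone 10 μM as controls. Read-out is LipidTOX Red phospholipid staining, which tolerates aldehyde fixation, in Vero-E6 cells.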

C=CCn1c(=O)c2cnc(Nc3ccc(N4CCN(C)CC4)cc3)nc2n1-c1cccc(C(C)(C)O)n1 was tested. Which result_ITMP did it give?
The result_ITMP was 32.4%.

With OCCNC1CCCc2c1[nH]c1ccc(-c3ccccc3)cc21 (centres unmarked) as the molecule, how does the result_ITMP read?
Its result_ITMP is 89.4%.

With COc1ccccc1N1CCN(CCN2C(=O)c3ccccc3C(C)(C)C2=O)CC1 as the molecule, how does the result_ITMP read?
The result_ITMP was 2.7%.

With C#CC[C@H](c1nc2cc(Cl)ccc2c(=O)n1Nc1ccccc1)N(CCCN)C(=O)c1cccc(Cl)c1F as the molecule, how does the result_ITMP read?
The result_ITMP was 68.4%.

OC[C@H]1O[C@@](CO)(O[C@H]2O[C@H](CO)[C@@H](O)[C@H](O)[C@H]2O)[C@@H](O)[C@@H]1O was tested. Which result_ITMP did it give?
Its result_ITMP is -5.71%.

With C[C@H](CCC(=O)NCCS(=O)(=O)O)[C@H]1CC[C@H]2[C@@H]3[C@H](O)C[C@@H]4C[C@H](O)CC[C@]4(C)[C@H]3C[C@H](O)[C@]12C as the molecule, how does the result_ITMP read?
Its result_ITMP is -2.23%.

How did the result_ITMP turn out when CN(C)CCCCC(=O)Nc1ccc(NC(=S)NC(=O)c2ccc(C(C)(C)C)cc2)cc1 was run?
The result_ITMP was 147%.

With CC[C@]1(O)C[C@@H]2C[N@@](CCc3c([nH]c4ccccc34)[C@@](C(=O)OC)(c3cc4c(cc3OC)N(C=O)[C@H]3[C@@](O)(C(=O)OC)[C@H](OC(C)=O)[C@]5(CC)C=CCN6CC[C@]43[C@@H]65)C2)C1 as the molecule, how does the result_ITMP read?
Its result_ITMP is 1.05%.

Which result_ITMP does the source give for O=C(NCC(=O)N1CC[C@H](N[C@H]2CC[C@@](O)(c3ccc(-c4ncccn4)cn3)CC2)C1)c1cccc(C(F)(F)F)c1 here?
The result_ITMP was -0.29%.

For Fc1ccc(C(OCCN2CCN(CCCc3ccccc3)CC2)c2ccc(F)cc2)cc1, which result_ITMP is on record?
The result_ITMP was 24.8%.

How did the result_ITMP turn out when C[C@@H]1CN(CCCn2c3ccccc3c3ccccc32)C[C@H](C)N1 was run?
The result_ITMP was 99.9%.

With Cc1ccc(Cl)c(Nc2ccccc2C(=O)[O-])c1Cl as the molecule, how does the result_ITMP read?
Its result_ITMP is -2.49%.

With C[C@@H]1CCCN1CCc1cc2cc(-c3ccc(C#N)cc3)ccc2o1 as the molecule, how does the result_ITMP read?
Its result_ITMP is 66.8%.

Which result_ITMP does the source give for C=CCc1ccccc1OCC(O)CNC(C)C (centres unmarked) here?
The result_ITMP was 12.1%.

How did the result_ITMP turn out when Cc1ccc(S(=O)(=O)[N-]Cl)cc1 was run?
The result_ITMP was -2.26%.

For CN(C)CC/C=C1\c2ccccc2Sc2ccc(Cl)cc21, which result_ITMP is on record?
The result_ITMP was 51.1%.

Which result_ITMP does the source give for CCC(C)C(N)C1=NC(C(=O)N[C@@H](CC(C)C)C(=O)N[C@H](CCC(=O)[O-])C(=O)N[C@H](C(=O)N[C@H]2CCCCNC(=O)[C@H](CC(N)=O)NC(=O)[C@@H](CC(=O)[O-])NC(=O)[C@@H](Cc3cnc[nH]3)NC(=O)[C@@H](Cc3ccccc3)NC(=O)[C@@H]([C@H](C)CC)NC(=O)[C@@H](CCCN)NC2=O)[C@@H](C)CC)CS1 (some centres unmarked) (X1-L[dE]IK[dOrn][dI][dF][dH][dD]N; lactam 4-C) here?
Its result_ITMP is -3.81%.

O=C(C1CCCCC1)N1CC(=O)N2CCc3ccccc3C2C1 (centres unmarked) was tested. Which result_ITMP did it give?
The result_ITMP was -5.83%.

O=C([O-])CN1CCN(CC(=O)[O-])CCN(C(CO)C(O)CO)CCN(CC(=O)[O-])CC1.[Gd+3] (centres unmarked) was tested. Which result_ITMP did it give?
Its result_ITMP is -1.16%.

Which result_ITMP does the source give for Clc1ccccc1CN1CCc2sccc2C1 here?
Its result_ITMP is 5.84%.

For Cc1cc2nc3c(=O)[nH]c(=O)nc-3n(C[C@@H](O)[C@@H](O)[C@@H](O)COP(=O)([O-])O)c2cc1C, which result_ITMP is on record?
The result_ITMP was 1.6%.

Which result_ITMP does the source give for COc1cc2c(Nc3ccc(Br)cc3F)ncnc2cc1OCC1CCN(C)CC1 here?
Its result_ITMP is 105%.

For Cn1nccc1Nc1nccc(-c2ccn([C@H](CO)c3ccc(Cl)c(F)c3)c(=O)c2)n1 [R4A_0003897_001 / SPE_A20830788], which result_ITMP is on record?
Its result_ITMP is 1.66%.

How did the result_ITMP turn out when CC(C)(C)/[N+]([O-])=C/c1ccc(S(=O)(=O)[O-])cc1S(=O)(=O)[O-] was run?
Its result_ITMP is -0.44%.

For CC1(C)CCC(C)(C)c2c1cc(C(=O)Nc1cc(F)c(C(=O)O)c(F)c1)c(O)c2Cl, which result_ITMP is on record?
The result_ITMP was -2.47%.

For CNC(=O)c1nn(C)c2c1C(C)(C)Cc1cnc(Nc3ccc(N4CCN(C)CC4)cc3)nc1-2, which result_ITMP is on record?
Its result_ITMP is 54.6%.

How did the result_ITMP turn out when CCN1CCN(C(=O)NC(C(=O)N[C@@H]2C(=O)N3[C@@H]2SC(C)(C)[C@@H]3C(=O)[O-])c2ccccc2)C(=O)C1=O (some centres unmarked) was run?
The result_ITMP was -2.05%.

Which result_ITMP does the source give for CCn1c(-c2ccc(Cl)cc2)n[nH]c1=O here?
Its result_ITMP is -4.76%.

Cc1cc(Nc2ccc(NC(=O)c3ccc(Nc4ccnc5ccccc45)cc3)cc2)nc(N)n1 was tested. Which result_ITMP did it give?
Its result_ITMP is 13.5%.

How did the result_ITMP turn out when c1cc2c(c(N3CCNCC3)c1)OCCO2 was run?
Its result_ITMP is -1.86%.

With Cc1c(N(C)CS(=O)(=O)[O-])c(=O)n(-c2ccccc2)n1C as the molecule, how does the result_ITMP read?
The result_ITMP was -4.64%.

With O=C([O-])C(O)Cc1ccc(O)c(O)c1 (centres unmarked) as the molecule, how does the result_ITMP read?
Its result_ITMP is 1.45%.

Which result_ITMP does the source give for O=C(O)c1ccccc1C(=O)Nc1ccc(-c2ccccc2)cc1 here?
Its result_ITMP is -1.06%.

Cc1ccc(CC2(O)CCN(CCOc3ccc(O)cc3)CC2)cc1 was tested. Which result_ITMP did it give?
Its result_ITMP is -3.85%.

With CC(CN1c2ccccc2Sc2ccccc21)N(C)C (centres unmarked) as the molecule, how does the result_ITMP read?
The result_ITMP was 55.4%.

How did the result_ITMP turn out when O=C(NCCCN1CCCCCC1)C(c1ccccc1)C1CCCCC1 (centres unmarked) was run?
Its result_ITMP is 36.5%.

How did the result_ITMP turn out when CO/N=C(\C(=O)N[C@@H]1C(=O)N2C(C(=O)[O-])=C(COC(C)=O)CS[C@H]12)c1csc(N)n1 was run?
The result_ITMP was -7.3%.

Cc1ncc(-c2csc(NC(=N)N)n2)[nH]1 was tested. Which result_ITMP did it give?
Its result_ITMP is -2.01%.
